Sampled rows, rich in hits. Any-hit rate of the full collection: about 5.4%.
Vaccinia mCherry = vaccinia inhibition (mCherry reporter) | Vaccinia virus mCherry reporter infection, fluorescence | Potency, µM (series often up to 36.5 µM), usual class: inhibitors | 310,000 tested, 0.63% active; calls by dose curve; tested in A549 cells; further: nearly all actives have a fitted effect of over 35% in size
FMDV antiviral = antivirals against foot and mouth disease virus; FMDV antiviral cell-based qHTS; Potency, µM (top dose mostly 57.9 µM), actives largely listed as inhibitors; 410,000 tested, 1.2% active; AID 1159524; calls by dose curve; tested in HEK293T cells; further: read-out not given here; nearly all actives have a fitted effect of over 45% in size
Sm TGR inh = inhibitors of Schistosoma mansoni thioredoxin glutathione reductase. Q962Y6. purified TGR, DTNB reduction, TNB absorbance 405 nm. Potency, µM (doses to about 114 µM), hits mostly inhibitors. 360,000 tested, 3% active. AID 485364; active means well fitted inhibition curve with a large enough effect; inconclusive means small, poorly fitted or top-dose-only effect; inactive means no such curve, though single readings can be large or run the other way; further: nearly all actives have a fitted effect of over 60% in size
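Kinetic colorimetric format: TGR-catalysed, NADPH-driven DTNB reduction monitored via TNB absorbance. Enzyme dispensed at 20 nM; compound exposure 15 min at room temperature before reaction start.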
Vaccinia Venus = vaccinia inhibition (Venus reporter). Vaccinia virus Venus reporter expression, fluorescence. AID 720580. Potency, µM (series often up to 36.5 µM), actives largely listed as inhibitors. 330,000 tested, 0.46% active; calls by dose curve; tested in A549 cells; further: nearly all actives have a fitted effect of over 30% in size
Lassa entry inh = inhibitors of Lassa virus binding or cell entry. Lassa virus pseudotype entry inhibition, cell reporter. Potency, µM (series often up to 37.9 µM), usual class: inhibitors. 300,000 tested, 1.2% active. AID 540256; calls by dose curve; tested in HEK293 cells; further: nearly all actives have a fitted effect of over 50% in size
Marburg entry inh = inhibitors of Marburg virus binding or cell entry. Marburg virus pseudotyped entry inhibition, cell reporter. Potency, µM (top dose mostly 37.8 µM), hits mostly inhibitors. 300,000 tested, 1.8% active. AID 540276; calls by dose curve; tested in HEK293 cells
Hits are given with their value; – = inactive; ? = inconclusive; · = no result given; ! = a repeat was not active.

SMILES	Vaccinia mCherry	FMDV antiviral	Sm TGR inh	Vaccinia Venus	Lassa entry inh	Marburg entry inh
Cc1ccc(C)c(N2CCN(C(=O)Cc3cn(C)c4ccccc34)CC2)c1	·	?	–	·	20.6µM	18.3µM
O=C(/C=C/c1ccco1)NCCCN1CCN(CCCNC(=O)/C=C/c2ccco2)CC1	–	–	–	–	–	–
COc1ccccc1CN(Cc1cc2c(C)ccc(C)c2[nH]c1=O)Cc1nnnn1Cc1ccco1	–	–	45µM	–	?	?
CCCCCc1cc(=O)oc2c(C(CCN3CCCC3)c3ccc(N(C)C)cc3)c(OC)cc(OC)c12 (configuration not stated)	?	–	–	?	·	·
CCOC(=O)CN1C(=O)C(Sc2n[nH]c(-c3ccc(C)cc3)n2)CCc2ccccc21 (configuration not stated)	?	28µM	–	–	?	?
CCN(CC)C1=CC(=[N+]2CCCC2)CC(C)(C)C1	–	?	–	–	?	1.3µM
COc1ccccc1CNC(=O)CN1C(=O)COc2ccc(S(=O)(=O)N3CCC(C)CC3)cc21	–	–	–	–	–	–
COc1ccc(-n2c(=O)c3c4c(sc3n(Cc3c(F)cccc3Cl)c2=O)CN(C(C)=O)CC4)cc1OC	–	–	–	–	–	·
CC(C)N(C(=O)[C@H]1C[C@H](CC(=O)NCCc2ccccn2)C(=O)N2CCc3c([nH]c4cc(-c5ccco5)ccc34)[C@]12C)C(C)C	–	?	·	?	·	·
CC(=O)c1ccc(S(=O)(=O)N2CCCC(N(C)CCc3ccccn3)C2)cc1 (configuration not stated)	·	–	20µM	·	·	·
CC1CN(CCCCOc2cccc(Oc3ccccc3)c2)CC(C)O1 (configuration not stated)	–	?	?	–	?	?
COc1cc(OC)c(N(C)C(=O)C2CCCN(c3ncnc4c3nc3n4CCCCC3)C2)cc1Cl (configuration not stated)	–	?	–	–	?	·
COc1ccc(C)cc1NC(=O)CSc1nnc(-c2ccc(C)cc2)o1	·	–	–	·	·	·
CC(C)(C)OC(=O)NCc1ccc(CNC(=O)c2nc[nH]c2C(=O)N2CCc3ccccc3C2)cc1	–	39.8µM	–	–	·	·
Cc1ccc2c(c1)sc1nc(-c3cc4cc(Cl)ccc4oc3=O)cn12	–	–	–	–	–	·
CCCCn1c(=N)n(CC(O)COc2ccccc2)c2ccccc21 (configuration not stated)	·	?	–	?	?	?
CCC(=O)OC1=C(C(C)=O)N(Cc2ccccc2)S(=O)(=O)c2ccccc21	–	–	–	–	–	?
Cc1cc(C)c(Cn2c(C)c(CNCCCc3ccccc3)c(C(=O)O)c2C)c(C)c1	–	–	–	–	–	–
O=C(CCC(=O)NC1CCN(Cc2ccccc2)CC1)NCc1ccco1	·	–	–	·	–	–
CC(C)(C)NC(=O)CSc1nc2ccc(NC(=O)CSc3nnc(N)s3)cc2s1	–	28.2µM	–	–	–	?
Cc1ccc(-n2c(CCC(=O)O)ccc2-c2cccs2)cc1	–	–	13µM	–	–	?
COC(=O)c1cc(=O)n(Cc2ccc(F)cc2)c(=NCc2ccc(F)cc2)s1	·	–	–	·	·	·
CC(C)CCCC1(C)C=Cc2c(O)c3c(c(CCC(C)C)c2O1)OC12C(CC4CC1C(C)(C)OC2(CCC(C)C(=O)O)C4O)C3=O (configuration not stated)	–	–	·	–	·	·
CC1(C)CC(=O)C2=C(C1)OC(N)=C(C#N)C2c1ccccc1[N+](=O)[O-] (configuration not stated)	–	–	22.4µM	–	–	–
CC(C)(C)OC(=O)N1CCC(c2c(C(=O)Nc3ccc4c(c3)OCCO4)cnn2-c2ccccc2)CC1	–	–	–	–	–	·
SMILES	Vaccinia mCherry	FMDV antiviral	Sm TGR inh	Vaccinia Venus	Lassa entry inh	Marburg entry inh
COc1ccc(C(C[N+](=O)[O-])c2c(-c3ccccc3)cc3ccccn23)cc1OC (configuration not stated)	–	?	7.94µM	–	–	?
Cc1ccc(C)c(N2CCN(C(=O)Cn3cccc3)CC2)c1	·	?	39.8µM	·	–	?
O=C(CSc1ncn[nH]1)Nc1ccccc1Sc1ccc(Cl)cc1	·	16µM	–	–	?	–
CCOc1ccc2[nH]c(=O)c(C(c3nnnn3Cc3ccco3)N3CCCC(C)C3)cc2c1 (configuration not stated)	·	–	11µM	–	–	–
Cc1ccccc1C(=O)NC(=S)NCc1ccccc1	–	–	22.4µM	–	?	–
C=CCOC(=O)c1[nH]c2c(c1C)C(=O)CC(c1cc(OC)c(OC)c(OC)c1)C2 (configuration not stated)	?	11µM	–	–	?	?
CCn1c(CNC(=O)Cc2ccc(OC)cc2)nnc1SCC(=O)c1ccccc1	–	–	31.6µM	–	–	–
O=C1C(=Cc2ccncc2)CCCc2ccccc21	–	?	·	–	·	·
CCCCn1nnnc1C(CCc1ccccc1)N1CCC(n2c(=O)[nH]c3ccccc32)CC1 (configuration not stated)	?	20µM	·	?	·	·
Cc1ccccc1NC(=NCCCN1CC1)Nc1ccccc1C	–	–	·	?	12.6µM	2.24µM
O=C(CCn1c(=O)oc2ccccc21)N(Cc1ccccc1)c1ccccc1	–	–	–	–	·	·
COc1ccc(NC(=O)c2c(NCc3cccs3)sc3c2CCCC3)c(OC)c1	–	–	–	–	?	·
CCCCOC(=O)c1[nH]c2c(c1C)C(=O)CC(c1cc(OC)c(OC)c(OC)c1)C2 (configuration not stated)	?	16µM	–	–	·	–
O=C(/C=C/c1ccc([N+](=O)[O-])cc1)c1cccnc1	–	?	15.8µM	–	–	?
Cc1cccc(CNC(=O)c2cnn(-c3nccc(-c4cccs4)n3)c2C2CC2)n1	–	–	·	–	·	·
Cc1cc(C)c(NC(=O)c2cccc(NC(=O)c3ccco3)c2)c(C)c1	·	–	–	·	·	·
CN(Cc1ccc(-n2cccn2)cc1)C(=O)c1cnn2c1NC(c1ccco1)CC2C(F)(F)F (configuration not stated)	?	25µM	?	–	?	?
COc1ccc2[nH]c3c(c2c1)CCN1C(=O)C(CC(=O)NCCc2ccccn2)C[C@H](C(=O)N2CCCCC2)[C@@]31CCc1ccccc1 (some centres not stated)	?	–	·	–	·	–
O=C(CCl)NCCNC(=O)c1cc(OCC(F)(F)F)ccc1OCC(F)(F)F	2µM	–	?	2µM	–	?
Cc1cccc2c1-c1sc(C(=O)NCCc3ccc(Cl)cc3)cc1CO2	?	–	–	?	·	–
CC(C)c1c(C(=O)NCc2ccccn2)cnn1-c1nccc(-c2ccccc2F)n1	–	–	·	–	·	·
COC(=O)[C@H]1C(=O)C[C@@](C)(O)[C@@H](C(=O)OC)[C@@H]1c1ccccc1F	·	·	·	·	·	–
COC(=O)c1sc(N2C(=O)c3oc4ccc(C)cc4c(=O)c3C2c2ccc(O)c(OC)c2)nc1C (configuration not stated)	–	–	–	–	–	–
COc1ccc2oc(=O)c(C(=O)N3CCN(c4ccc(C)cc4)CC3)cc2c1	–	–	–	–	–	–
COc1ccccc1C(=O)Nc1ccc(S(=O)(=O)N2CCc3ccccc32)cc1	–	·	–	–	–	?
CCNc1nc(NC(C)C)nc(N(C#N)[C@@H](C)C(=O)N(C)C)n1	·	·	·	·	·	–
CCC(C)(C)c1ccc(OCCCC[n+]2cccc(C)c2C)c(C(C)(C)CC)c1	·	?	–	·	·	·
Oc1ccccc1O	–	–	16µM	–	?	2.5µM!

Bioassay records: PubChem, National Center for Advancing Translational Sciences (NCATS)
